# TDP1 inh = qHTS Assay for Inhibitors of Tyrosyl-DNA Phosphodiesterase (TDP1); 0.28% of 350,000 active; Potency, µM (highest dose often 130 µM), most hits filed as inhibitors; recombinant TDP1, AlphaScreen DNA substrate cleavage; Tyrosyl-DNA phosphodiesterase 1 (Homo sapiens), Q9NUW8; AID 485290, 2010; also: nearly all actives have a fitted effect of over 40% in size
# Target sequence (Q9NUW8 whole entry, looked up): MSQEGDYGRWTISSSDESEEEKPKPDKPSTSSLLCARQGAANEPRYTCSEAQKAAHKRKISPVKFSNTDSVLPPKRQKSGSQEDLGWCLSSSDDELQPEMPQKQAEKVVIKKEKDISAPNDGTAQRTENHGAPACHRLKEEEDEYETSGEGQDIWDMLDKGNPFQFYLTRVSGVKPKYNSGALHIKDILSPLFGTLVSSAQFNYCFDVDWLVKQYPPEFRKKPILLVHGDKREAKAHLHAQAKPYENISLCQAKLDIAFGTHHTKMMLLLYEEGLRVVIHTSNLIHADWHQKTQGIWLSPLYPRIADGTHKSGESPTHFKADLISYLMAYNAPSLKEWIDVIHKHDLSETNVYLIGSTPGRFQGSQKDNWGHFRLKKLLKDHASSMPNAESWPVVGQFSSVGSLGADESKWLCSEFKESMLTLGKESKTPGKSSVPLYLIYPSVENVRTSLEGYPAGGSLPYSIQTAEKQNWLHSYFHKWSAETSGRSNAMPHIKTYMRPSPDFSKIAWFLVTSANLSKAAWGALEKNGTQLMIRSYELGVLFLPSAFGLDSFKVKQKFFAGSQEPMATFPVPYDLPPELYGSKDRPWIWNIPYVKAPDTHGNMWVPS
#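 Compounds were preincubated with Tdp1 (1 nM final) for 15 min at room temperature before substrate (15 nM final) started a 5 min reaction; beads (10 ug/ml final) were then added for 10 min before AlphaScreen detection.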
# DT40 TDP1 CPT = qHTS for Inhibitors of human tyrosyl-DNA phosphodiesterase 1 (TDP1): qHTS in cells in presence of CPT; AID 686979, 2013; chicken DT40 Tdp1-/-;hTDP1 cells + 20 nM CPT, ATP luminescence, 48 h; Potency, µM (highest dose often 46.2 µM), most hits filed as inhibitors; 12% of 420,000 active; also: nearly all actives have a fitted effect of over 55% in size
#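 Cell growth measured by CellTiter-Glo luminescence after a minimum 48 h, 37 C compound exposure with 20 nM CPT in Tdp1-knockout DT40 cells stably expressing hTDP1, seeded 400/well; qHTS titration format.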
# DT40 TDP1 no CPT = qHTS for Inhibitors of human tyrosyl-DNA phosphodiesterase 1 (TDP1): qHTS in cells in absence of CPT; DT40 Tdp1-/- hTDP1 cells, no CPT, ATP luminescence, 48 h; Potency, µM (doses to about 46.2 µM), hits mostly inhibitors; 15% of 420,000 active; also: nearly all actives have a fitted effect of over 55% in size
#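 Readout: luminescence from CellTiter-Glo after 30 min in the dark at RT. Cells: DT40 Tdp1-/- with stable hTDP1, 400/well. Exposure: compounds alone, ≥48 hr, 37 °C.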
# IL1B secr inh = qHTS for Inhibitors of Inflammasome Signaling: IL-1-beta AlphaLISA Primary Screen; THP-1 LPS/ATP IL-1B secretion, AlphaLISA, 16 h; stronger effect = lower value; AID 743279, 2014; activity change, % at 57.5 µM; 4.7% of 360,000 active; in the data active = activity change below about -50%; inconclusive = mostly about -30% to -49%
#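 THP-1 cells pretreated 1 hr with compounds (up to 57.5 uM final), then stimulated with LPS (250 ng/mL final) plus ATP (1.25 mM final); secreted IL-1B measured by AlphaLISA after 16 hr, decreased signal indicating inhibition.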
# TGFb inhibitor = qHTS for Inhibitors of TGF-b. HepG2 CAGA-GFP TGF-b/SMAD3 reporter, GFP fluorescence, 18 h; TGF-beta stimulated, 500 pg/mL final. Potency, µM (titrated, usually from 46.1 µM), hits mostly inhibitors. 1.2% of 410,000 active. AID 588855, 2011; also: nearly all actives have a fitted effect of over 65% in size
#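 Per well, imaged GFP fluorescence of HEPG2 CAGA-GFP cells gives the signal; cells get compound, then TGF-beta (500 pg/mL final), 18 h at 37 degrees C; %Activity versus -TGF-beta and +DMSO controls.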
# HepG2 tox = qHTS for Inhibitors of TGF-b: Cytotox Counterscreen; HepG2 CAGA-GFP viability, ATP luminescence, 18 h; Potency, µM (titrated, usually from 46.1 µM), usual class: cytotoxic; 0.76% of 410,000 active; AID 588856, 2011
#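 CellTiter-Glo luminescence gave cytotoxicity after 18 hours at 37 degrees C. The cells were HepG2 CAGA-GFP in 1% FBS DMEM, stimulated with 500 pg/mL TGF-beta after compound addition. %Activity was normalised to no-cell wells (complete cell-killing) and DMSO (no toxicity), and curves were fitted and classified.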
# Numbers stand for hits; - = inactive; ? = inconclusive; . = not tested or not shown; [ ] = remark or other dose. An excerpt weighted towards active compounds, which were near 19% of everything screened. Unless noted, calls follow the shape of the dose curve; as a rule, active = well fitted curve in the direction sought with a large enough effect; inconclusive = small, poorly fitted or top-dose-only effect, or another doubt; inactive = no such curve, though single readings can be large; an effect the other way counts as inactive or inconclusive.
SMILES,TDP1 inh,DT40 TDP1 CPT,DT40 TDP1 no CPT,IL1B secr inh,TGFb inhibitor,HepG2 tox
S=C(NCCC(c1ccccc1)c1ccccc1)Nc1cccc(Cl)c1,-,?,14.6µM,-,?,-
Cc1ccc2nc(NNC(=O)c3ccc(S(=O)(=O)N4CCc5ccccc5C4)cc3)sc2c1,-,2.9µM,5.2µM,-,?,-
O=C(c1cc(=O)[nH]c2ccccc12)N1CCN(Cc2ccc3c(c2)OCO3)CC1,-,-,-,-,-,-
Cc1cc(C(=O)N/N=C/c2ccncc2)c2ccccc2n1,.,-,-,-,-,-
Cn1nc(C(=O)Nc2cc(Cl)ccc2N2CCCC2)c2ccccc2c1=O,-,?,?,-,-,-
CC(C)(CNC(=O)c1ccc([N+](=O)[O-])c(Cl)c1)CNC(=O)c1ccc([N+](=O)[O-])c(Cl)c1,-,18.4µM,20.6µM,-112.5,?,-
Cc1ccc(Nc2ncnc3sccc23)c(C)c1,-,-,?,-,-,-
CC(C)(C)OC(=O)N1CCC(c2c(C(=O)NCC3CCN(C4CCCC4)C3)cnn2-c2cccc(Cl)c2)CC1 (configuration not stated),-,?,?,-56,?,-
CC(C)c1nc(C(=O)N2CCc3c([nH]c4ccccc34)C2c2ccccn2)cs1 (configuration not stated),-,-,-,-64,-,-
COc1ccc(NC(=O)c2cc(-c3ccc(C)o3)nc3ccccc23)c(OC)c1,.,?,12µM,-,-,-
CC(=O)c1c(C)[nH]c(C(=O)OCC(=O)c2c(N)n(CC(C)C)c(=O)n(C)c2=O)c1C,-,?,23µM,-,-,-
CCc1noc(C)c1C(=O)Nc1ccccc1N1CCOCC1,.,?,?,-,-,-
CN(C)S(=O)(=O)c1ccc(S(=O)(=O)N(Cc2ccco2)Cc2ccccc2Cl)cc1,-,21µM,16µM,-,-,-
C[C@@H]1CN([C@@H](C)CO)C(=O)Cc2cc(NC(=O)Nc3cccc4ccccc34)ccc2O[C@@H]1CN(C)Cc1ccc(C(F)(F)F)cc1,-,?,16µM,.,?,-
Nc1ccn([C@@H]2O[C@H](CNCc3cccc4c3sc3ccccc34)[C@@H](O)[C@H]2O)c(=O)n1,.,-,-,-,-,-
Cc1ccc(OC(C)C(=O)NCC2(N3CCOCC3)CCCCC2)cc1C (configuration not stated),-,?,?,.,-,-
O=C(NC(=S)Nc1ccc2oc(-c3cccnc3)nc2c1)c1cccc(Cl)c1,-,16µM,?,-,-,-
CCc1ccc(CNC(=O)c2cc3cc(S(=O)(=O)N4CCCCC4)ccc3n2C)cc1,-,?,13µM,.,-,-
COc1ccc(N2C(=O)CC(Sc3ncn[nH]3)C2=O)c(OC)c1 (configuration not stated),-,2.9µM,2.9µM,-,?,-
Cn1nnnc1SCC(=O)N(C1CCCCC1)C1CCCCC1,-,16.4µM,18.4µM,-,-,-
Cc1ccc(-n2c(=O)[nH]c3c(C(N)=O)nc(C(C)C)nc32)cc1,.,-,?,-,-,-
COc1ccc(C2/C=C\CN(CC(C)C)C(C)C(=O)N2Cc2ccc(F)cc2)cc1 (configuration not stated),-,.,.,.,?,-
Cc1ccc(C2CC(c3ccco3)n3ncnc3N2)cc1 (configuration not stated),-,-,-,-,-,-
Cc1ccc(-n2c(=O)c3c(c4cc(C)ccc4n3C)n(CC(=O)c3ccc(Cl)cc3)c2=O)cc1,-,-,-,.,-,-
CCOC(=O)c1sc(NC(=O)c2ccc(S(=O)(=O)N3CCCCCC3)cc2)nc1-c1ccccc1,-,?,1µM,-,-,-
SMILES,TDP1 inh,DT40 TDP1 CPT,DT40 TDP1 no CPT,IL1B secr inh,TGFb inhibitor,HepG2 tox
O=C(COc1ccc(Cl)cc1)NCC(c1cccs1)S(=O)(=O)c1ccc(F)cc1 (configuration not stated),-,?,?,.,?,-
O=C(Nc1ccc2c(c1)OCCO2)N1CCN(Cc2ccccc2)CC1,-,-,-,-,-,-
COc1ccc(-c2nnc3n2N=C(c2ccc(OC)c(OC)c2)CS3)c(OC)c1,-,.,.,.,.,.
N#Cc1cccc(-c2nc(Nc3ccccc3)c3ccccc3n2)c1,-,-,-,.,.,.
COc1cc(C)c(CN2CCOc3ccc(C(O)c4cccnc4)cc3C2)cc1C (configuration not stated),.,-[9.04 µM],18µM,.,.,.
CC(=O)N1CCC2(CC1)CCN(c1cccc(-c3ccccc3)c1)CC2,.,?,21µM,.,.,.
Cc1oc(-c2ccccc2)nc1CS(=O)CC(=O)N1CCc2ccccc2C1 (configuration not stated),-,9.2µM,26µM,-,-,-
CCCCC1=CC2=C(c3ccco3)C(=O)C(C)(OC(=O)c3ccc(OC)cc3)C(=O)C2=CN1C1CCCCC1 (configuration not stated),-[21 µM],4.6µM,4.6µM,-,-,-
CCn1c(=NC(=O)C2COc3ccccc3O2)sc2c(C)ccc(OC)c21 (configuration not stated),.,21µM,12µM,-,?,-
CC1(C(=O)NS(=O)(=O)Cc2ccccc2C(F)(F)F)CCN1C(=O)Cc1ccsc1 (configuration not stated),.,?,?,-,-,-
Cc1ccccc1NC(=O)CN1C(=O)CCn2nc(-c3cccn3C)cc21,-,-,-,.,-,-
COc1ccc(-c2c(C)c3ccc(O)c(CN4CCCC4)c3oc2=O)cc1,-,?,15µM,.,-,-
CCOC(=O)c1c(NC(=O)C2COc3ccccc3O2)sc2c1CC(C)(C)NC2(C)C (configuration not stated),-,13µM,11.6µM,?,-,-
Cc1cccc(Cn2c(C)nc3c(N)c(C)c(C)cc32)c1,-,-,16µM,-,-,-
O=S(=O)(c1cccc(-c2n[nH]c(=S)n2C2CCCC2)c1)N1CCOCC1,-,-,?,-,-,-
ClCc1cc2ccccc2nc1Cl,-,10.3µM,8.2µM,-,-,-
Cc1ccc(C)c(S(=O)(=O)N2CCN(C(C)C(=O)Nc3ccccc3-c3ccccc3)CC2)c1 (configuration not stated),-,?,16.4µM,-,-,-
COc1cccc(CNC(=O)C2CCN(c3nc4ccc(Cl)cc4[nH]3)CC2)c1,-,21µM,?,.,-,-
C[C@@]12C(=O)N(c3ccc(F)cc3)C(=O)N1[C@@H]1c3ccccc3OC[C@@H]1[C@H]2c1ccccc1,.,?,?,-,-,-
COc1ccc(S(=O)(=O)NCC(=O)Nc2ccc(F)cc2)cc1,-,-,?,-,-,-
CCC(=O)N1N=C(c2ccc(NS(=O)(=O)c3ccc(C)cc3)cc2)CC1c1ccco1 (configuration not stated),-,?,13µM,?,?,-
Cc1ccccc1NC(=O)c1cccc(OCc2c(C)noc2C)c1,-,-,-,?,?,-

# Source: PubChem BioAssay
